Active and inactive are the calls of the source.
target: Luciferin 4-monooxygenase (Photinus pyralis) (UniProt P08659); test: firefly luciferase enzyme inhibitors, primary screen, biochemical, luminescence, purified enzyme, 2006 set (AID 1141); conditions: SteadyGlo luminescence, 30 min, higher = more signal, called active from +8 up or from −8 down;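 further: cell-free assay with purified firefly luciferase at 100 ng per well in PBS; test concentration not given here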
Sequence (P08659 whole entry, looked up): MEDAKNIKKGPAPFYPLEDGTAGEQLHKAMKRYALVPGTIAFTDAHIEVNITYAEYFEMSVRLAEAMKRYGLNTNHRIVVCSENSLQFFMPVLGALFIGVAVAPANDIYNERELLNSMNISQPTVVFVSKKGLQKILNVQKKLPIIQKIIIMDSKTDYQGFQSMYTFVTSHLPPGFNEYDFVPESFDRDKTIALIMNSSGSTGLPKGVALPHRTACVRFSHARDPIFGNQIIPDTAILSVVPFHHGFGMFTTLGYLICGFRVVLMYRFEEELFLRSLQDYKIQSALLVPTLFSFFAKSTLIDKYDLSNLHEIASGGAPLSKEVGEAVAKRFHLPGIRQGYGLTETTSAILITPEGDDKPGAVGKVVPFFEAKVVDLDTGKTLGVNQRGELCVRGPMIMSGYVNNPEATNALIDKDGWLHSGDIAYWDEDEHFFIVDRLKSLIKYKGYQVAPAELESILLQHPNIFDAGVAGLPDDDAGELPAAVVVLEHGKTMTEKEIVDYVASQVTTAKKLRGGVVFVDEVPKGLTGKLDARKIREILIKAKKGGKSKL

z-score, inactive:
O=C1C2=CC[C@H]3C(=O)N(C[C@@H]4CCCO4)C(=O)[C@H]3[C@H]2[C@H](O)[C@@H]2O[C@H]12 -0.518
CO[C@@H]1C=CCC(=O)N[C@@H](C)C(=O)OC[C@@H](NS(=O)(=O)c2ccc(C)cc2)[C@H](C)C=CCC(=O)OC[C@H]1C -0.567
C[C@@H]1CC[C@@H](C(=O)O)N[C@H]1c1cccc(N2CCOCC2)c1 -1.34
CO[C@@H]1COC(=O)[C@@H]2CCCN2C(=O)[C@@H](C)COC(=O)CCC[C@H]1C 0.173
O=C1[C@H]2[C@H]3[C@H](O)[C@H](O)CC(=NOC[C@@H](O)COCc4ccco4)[C@@H]3CC[C@H]2C(=O)N1C1CCCCC1 0.0055
CC(CCC(=O)OC[C@H]1O[C@H](C#Cc2ccccc2)C=C[C@@H]1Oc1ccc(C)cc1)=NO[C@H](C)c1cn([C@@H]2COC[C@H]2O)nn1 -2.18
C[C@H]1CC[C@H]2C(=O)N[C@H](Cc3ccccc3)C(=O)N2[C@@H]1c1ccccc1 -0.854
CC(=O)OC[C@H]1O[C@H](CC=NO[C@H](C)c2cn([C@@H]3COC[C@H]3O)nn2)C=C[C@@H]1OC(C)=O -0.63
O=C1CCCC=C1C(O)COCc1ccccc1 (stereo unspecified) 0.345
COc1ccc(COC(=O)NN=C2C[C@@H](O)[C@@H](O)[C@@H]3[C@@H]4C(=O)N(C5CCCCC5)C(=O)[C@@H]4CC[C@@H]23)cc1 0.0242
COC(=O)CC=C[C@@H](C)[C@@H](C=NOC[C@@H](O)COCc1ccco1)OC -1.3
